High-throughput results: PubChem, NMMLSC
The list is not random: actives were taken first. Their share in the collection is about 1.1%.
LAP4-GFP MLPCN – yeast TOR pathway LAP4-GFP modulation; 0.34% of 320,000 active; GFP response vs DMSO, % at 10 µM; AID 2023; S. cerevisiae LAP4-GFP multiplex, flow cytometry GFP, 3 h; median GFP as percent of DMSO wells;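 active = GFP response vs DMSO above a set limit, about the screen mean plus 3 SD, cut at about 150% in these data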
VLA-4 inh – inhibition in a human VLA-4 binding assay; P13612; VLA-4 expressing cells, ligand binding flow cytometry; inhibition, % (about 7 µM as worked out from the volumes in the protocol); 0.2% of 330,000 active; in the data active = inhibition above about 50%
Target sequence (P13612 whole entry, looked up): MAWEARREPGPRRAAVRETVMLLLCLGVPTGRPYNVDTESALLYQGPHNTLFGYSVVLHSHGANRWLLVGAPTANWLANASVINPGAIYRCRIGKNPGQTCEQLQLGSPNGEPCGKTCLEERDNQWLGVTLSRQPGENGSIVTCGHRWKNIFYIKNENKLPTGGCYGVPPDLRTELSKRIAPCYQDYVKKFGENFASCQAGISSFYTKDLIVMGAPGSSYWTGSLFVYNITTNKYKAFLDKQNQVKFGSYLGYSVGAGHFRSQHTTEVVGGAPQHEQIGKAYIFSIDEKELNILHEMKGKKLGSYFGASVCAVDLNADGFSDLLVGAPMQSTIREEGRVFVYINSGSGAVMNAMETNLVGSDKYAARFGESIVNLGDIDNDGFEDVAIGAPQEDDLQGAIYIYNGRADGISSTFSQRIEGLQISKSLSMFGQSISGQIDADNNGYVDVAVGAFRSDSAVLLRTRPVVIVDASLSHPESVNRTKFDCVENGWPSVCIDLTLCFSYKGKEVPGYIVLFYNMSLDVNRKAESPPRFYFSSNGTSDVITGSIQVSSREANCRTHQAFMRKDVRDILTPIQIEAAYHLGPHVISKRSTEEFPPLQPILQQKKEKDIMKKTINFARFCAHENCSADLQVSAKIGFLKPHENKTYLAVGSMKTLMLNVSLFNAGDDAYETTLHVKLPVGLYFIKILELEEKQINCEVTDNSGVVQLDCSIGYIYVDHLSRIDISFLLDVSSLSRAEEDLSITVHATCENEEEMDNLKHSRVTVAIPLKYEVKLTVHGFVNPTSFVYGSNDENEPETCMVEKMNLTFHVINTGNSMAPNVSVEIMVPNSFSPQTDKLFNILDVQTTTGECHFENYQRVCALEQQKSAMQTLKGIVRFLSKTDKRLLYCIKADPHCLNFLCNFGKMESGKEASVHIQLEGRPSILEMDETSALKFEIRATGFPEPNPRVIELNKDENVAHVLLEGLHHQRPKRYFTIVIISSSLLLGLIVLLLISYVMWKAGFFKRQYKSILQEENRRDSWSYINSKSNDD
CIT2 TOR yeast – yeast TOR pathway CIT2-GFP modulation; S. cerevisiae CIT2-GFP strain, flow cytometry, 3 h; 100 means same as DMSO wells; GFP response vs DMSO, % at 10 µM; 0.065% of 320,000 active;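 active = GFP response relative to DMSO above a set limit, near the screen mean plus 3 SD, cut at about 150% in these data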;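 also: ratio of well median GFP fluorescence to mean of DMSO wells on the plate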
AGP1-GFP MLPCN – modulators of TOR pathway AGP1-GFP in S. cerevisiae; S. cerevisiae AGP1-GFP multiplex flow cytometry, 3 h; GFP as percent of DMSO wells; GFP response vs DMSO, % at 10 µM; 0.02% of 320,000 active; AID 2066;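 active = GFP response relative to DMSO above a set limit, near screen average plus 3 SD, cut at about 150% in these data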;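 also: median GFP channel fluorescence of the gated AGP1 strain per well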
RPL19A TOR yeast – yeast TOR pathway RPL19A-GFP modulation. percent response vs DMSO, % at 10 µM. S. cerevisiae RPL19A-GFP strain, flow cytometry, 3 h; hits give low values. 0.3% of 330,000 active;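 active = percent response vs DMSO below 50%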;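 also: median channel GFP fluorescence of the barcoded RPL19A-GFP strain; ratio of sample median GFP to plate DMSO average so 100% = DMSO; lower means less RPL19A-GFP as with rapamycin TOR inhibition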
MEP2 TOR yeast – yeast TOR pathway MEP2-GFP modulation | S. cerevisiae MEP2-GFP strain, flow cytometry GFP, 3 h; 100% = DMSO control level | GFP response vs DMSO, % at 10 µM | 0.51% of 330,000 active;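 active = GFP response versus DMSO above a set limit, roughly screen mean plus 3 SD, cut at about 180% in these data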;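 also: median GFP fluorescence of the barcode-gated MEP2-GFP cells per well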
LAP4 cherry2 – second confirmation of modulators of TOR reporter LAP4-GFP in yeast; shares compounds with LAP4-GFP MLPCN; S. cerevisiae LAP4-GFP strain, flow cytometry GFP, 3 h; GFP response vs DMSO, % at 10 µM; 20% of 590 active; AID 2621;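 active = GFP signal as percent of the solvent control above about 150%, meaning raised reporter expression, limit read from the data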;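 also: ratio of well median GFP fluorescence to plate DMSO mean so 100% = DMSO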
MEP2 cherry2 – yeast MEP2-GFP modulation, second cherry pick; 10% of 590 active; S. cerevisiae MEP2-GFP strain, flow cytometry GFP, 3 h; GFP response vs DMSO, % at 10 µM; shares compounds with LAP4-GFP MLPCN;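 active = GFP signal above 150% of the solvent control wells, that is a rise of more than half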;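 also: median channel GFP fluorescence of all gated yeast cells per well; ratio of median GFP to plate DMSO average so 100% = DMSO level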
RPL19A GFP CP2 – yeast RPL19A-GFP TOR reporter modulation, second cherry pick | shares compounds with LAP4-GFP MLPCN | S. cerevisiae RPL19A-GFP strain, flow cytometry GFP, 3 h; hits give low values; 100% means same as DMSO wells | GFP response vs DMSO, % at 10 µM | 3% of 590 active | AID 2623;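 active = under 65% GFP response relative to DMSO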;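 also: median GFP channel fluorescence per well over the all cells gate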
CIT2-GFP pick2 – yeast CIT2-GFP TOR reporter modulation, second cherry pick; AID 2624; shares compounds with LAP4-GFP MLPCN; GFP response vs DMSO, % at 10 µM; 8% of 590 active; S. cerevisiae CIT2-GFP strain, flow cytometry GFP, 3 h; DMSO control wells read 100%;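 active = GFP response vs DMSO above about 150%, limit read from the data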;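 also: median green fluorescence per well over all gated yeast cells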
AGP1-GFP pick2 – second confirmation of modulators of TOR reporter AGP1-GFP in yeast; shares compounds with LAP4-GFP MLPCN; AID 2643; percent response vs DMSO, % at 10 µM; 590 tested, under 10 active; S. cerevisiae AGP1-GFP strain, flow cytometry GFP, 3 h;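 active = over 150 percent of DMSO response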;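 also: median GFP channel fluorescence over all cells without mother daughter split; sample median GFP divided by mean DMSO control so 100% equals DMSO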
Yeast autofluor – yeast s288c autofluorescence artifact, counter-screen; fluorescence change (kMESF span) at 33 µM; S. cerevisiae s288c, 520 nm autofluorescence, flow cytometry, 3 h; hits give high values; zero means same as solvent-only cells; shares compounds with LAP4-GFP MLPCN; 610 tested, under 10 active;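 active = fluorescence span over the dose series, or activity score, above about 33, limit read from the data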
s288c autofl DR – counter-screen for autofluorescence of TOR hits in yeast s288c; 110 tested, under 10 active; S. cerevisiae s288c parental, compound autofluorescence, flow cytometry, 3 h; fluorescence change (span) at 33 µM; shares compounds with LAP4-GFP MLPCN;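 active = fluorescence change span, or the activity score built from it, above 25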
TORC1 bypass – compounds blocking wildtype yeast growth but not TORC1 bypass cells | growth rating (0-3) at 30 µM | shares compounds with LAP4-GFP MLPCN | S. cerevisiae BY4741 spot growth rating, 48-72 h; hits give low values | AID 504456 | 120 tested, under 10 active;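 active = growth rating at most 1 for wild type yeast while the TORC1 bypass strain still grows fully, rated 3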
Starred values were filed as active, the others as inactive; i = inactive; . = no result given.

SMILES | LAP4-GFP MLPCN | VLA-4 inh | CIT2 TOR yeast | AGP1-GFP MLPCN | RPL19A TOR yeast | MEP2 TOR yeast | LAP4 cherry2 | MEP2 cherry2 | RPL19A GFP CP2 | CIT2-GFP pick2 | AGP1-GFP pick2 | Yeast autofluor | others
CCOc1ccc(CCNC(=O)C2CC(=O)N(c3ccc4c(c3)OCCO4)C2)cc1OCC (configuration not stated) | 92.7 | -6.2 | 99.7 | 92.4 | 89.7 | 97.0 | . | . | . | . | . | .
COc1ccccc1OCCCc1c(C)n[nH]c1C | 190.5* | -3.2 | 99.9 | 58.4 | 116.9 | 118.7 | . | . | . | . | . | 2.02
O=C1CCN(Cc2ccccc2)S(=O)(=O)c2ccccc21 | 112.2 | -1.8 | 84.9 | 87.5 | 99.7 | 90.0 | . | . | . | . | . | .
CCC(C)/C(C)=N/NC(=O)c1ccc(COc2ccc(Cl)c(C)c2)cc1 (configuration not stated) | 205.5* | 13.2 | 64.1 | 98.5 | 84.7 | 135.4 | 142.3 | 174.7* | 107.2 | 126.5 | 114.5 | 1.9
CCN(CC(=O)Nc1cc(S(=O)(=O)N2CCOCC2)ccc1Cl)Cc1ccccc1 | 670.3* | 21.4 | 753.9* | 229.4* | 214.6 | 790.4* | 96.2 | 92.6 | 99.3 | 102.9 | 97.1 | -0.1
Cc1ccc(Cl)cc1NC(=O)CN1C(=O)NC(C)(C2CC2)C1=O (configuration not stated) | 150.8* | 10.9 | 99.0 | 101.6 | 83.6 | 107.8 | 102.2 | 103.1 | 99.1 | 105.7 | 102.2 | .
Cc1ccc(C(=O)COC(=O)c2ccco2)cc1C | 95.5 | -0.5 | 95.3 | 99.6 | 102.8 | 98.1 | . | . | . | . | . | .
COc1ccc(OC)c(NC(=O)COC(=O)C2CCCCC2)c1 | 101.2 | 6.0 | 100.2 | 103.2 | 104.4 | 107.0 | . | . | . | . | . | .
O=C1CCC([N+](=O)[O-])C(c2ccc(-c3ccccc3)cc2)N1 (configuration not stated) | 114.7 | -1.5 | 98.4 | 106.3 | 92.2 | 94.7 | . | . | . | . | . | .
O=c1[nH]c2ccccc2nc1NCCN1CCOCC1 | 99.2 | 2.8 | 110.5 | 102.2 | 100.7 | 99.3 | . | . | . | . | . | .
CCN1/C(=C/C=C/c2sc3ccccc3[n+]2CC)Sc2ccccc21 | 160.1* | . | 72.4 | 92.8 | 87.4 | 103.4 | 200.4* | 117.0 | 76.0 | 126.5 | 105.5 | 0.6
COc1ccc(C(=O)c2c3ccccc3[n+]([O-])n2CCCN)cc1 | 130.3 | -8.0 | 66.6 | 77.0 | 93.5 | 89.3 | . | . | . | . | . | .
CC(=O)c1sc2nc(-c3cccs3)ccc2c1N | 175.5* | -52.4 | 104.5 | 65.4 | 80.9 | 121.8 | 96.2 | 96.5 | 99.8 | 106.3 | 96.2 | .
Cc1ccc(NC2CCCN(C(=O)CSc3ccncc3)C2)cc1C (configuration not stated) | 68.9 | 21.4 | 96.0 | 92.3 | 104.8 | 92.9 | . | . | . | . | . | .
CCCn1c(SCC(=O)Nc2cc(C(=O)O)ccc2C)nc2sc3c(c2c1=O)CCC3 | 104.0 | -3.9 | 98.3 | 101.0 | 99.1 | 107.5 | . | . | . | . | . | .
CNC(=O)N(O)C1N(/N=C/c2ccc(C)cc2)C(=S)SC1(C)C (configuration not stated) | 96.1 | 3.8 | 96.1 | 96.1 | 108.0 | 108.4 | . | . | . | . | . | .
CCOC(=O)c1c(C)oc2c1c(C(c1cccnc1)N1CCOCC1)c(O)c1ccccc12 (configuration not stated) | 159.9* | 2.9 | 72.4 | 76.8 | 80.4 | 85.4 | . | . | . | . | . | 2.14 | s288c autofl DR=1.14;TORC1 bypass=3
COC(=O)C1CCN(C(=O)CN2C(=O)NC3(CCC(C)CC3)C2=O)CC1 (configuration not stated) | 98.9 | -2.5 | 105.0 | 106.4 | 98.3 | 107.2 | . | . | . | . | . | .
COC(=O)c1sccc1NC(=O)c1ccc(C(C)C)cc1 | 99.0 | -5.4 | 108.0 | 106.5 | 106.8 | 104.9 | . | . | . | . | . | .
NC(=O)C1CCN(C(=O)CCC(=O)N2CCOc3ccc(Cl)cc32)CC1 | 105.0 | 7.8 | 104.9 | 96.2 | 93.9 | 94.2 | . | . | . | . | . | .
Cc1ccc(/C=C2\SC(=S)N(Cc3ccccc3)C2=O)o1 | 156.0* | 6.0 | 95.2 | 86.3 | 97.4 | 106.7 | 151.9* | 123.1 | 106.1 | 119.9 | 99.4 | 1.31
Cc1cc(S(=O)(=O)ON2C(=O)c3ccccc3C2=O)ccc1F | 172.6* | -3.5 | 95.4 | 89.5 | 98.8 | 100.8 | . | . | . | . | . | 1.23
O=C(c1ccc(C(=O)N2CCCc3ccccc32)s1)N1CCCc2ccccc21 | 170.7* | -3.6 | 67.1 | 102.9 | 84.4 | 114.8 | 125.2 | 164.2* | 101.5 | 118.2 | 141.8 | 1.3 | s288c autofl DR=0.66;TORC1 bypass=2
O=C(Nc1ccc(C(=O)N2CCCCC2)cc1)c1ccccc1Br | 151.8* | 8.8 | 101.8 | 102.9 | 103.4 | 217.9* | 105.2 | 115.3 | 101.0 | 109.9 | 97.8 | .
CC(=O)Nc1cccc(C(=O)NC(C)c2ccc(S(N)(=O)=O)cc2)c1 (configuration not stated) | 98.5 | 11.8 | 98.6 | . | 91.7 | 91.0 | . | . | . | . | . | .
CNc1nc(N)c([N+](=O)[O-])c(Nc2cccc(Cl)c2)n1 | 114.4 | 10.4 | 121.3 | 96.1 | 93.4 | 109.0 | . | . | . | . | . | . | s288c autofl DR=0.36;TORC1 bypass=3
CC(C)(C)OC(=O)N1CCC(CNC(=O)c2ccc(F)cc2)CC1 | 97.5 | 1.2 | 86.4 | 96.8 | 92.1 | 95.8 | . | . | . | . | . | .
